# Measurements taken from PubChem BioAssay AID2025 (NMMLSC, 2009).
# Screen size: about 330,000 compounds; about 980 (0.3%) were called active.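 How the source made its calls: active means percent response vs DMSO below 50%; inconclusive means fewer than 70 events counted for the yeast strain; inactive means the rest.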 Many of the other results were omitted from the sample, so actives are more common in it than they were.
# Test: RPL19A-GFP expression modulators in yeast, primary screen, cell-based, S. cerevisiae, multiplex flow cytometry, MLPCN (AID 2025);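 further: median channel GFP fluorescence of the barcoded RPL19A-GFP strain; ratio of sample median GFP to plate DMSO average so 100% = DMSO; lower means less RPL19A-GFP as with rapamycin TOR inhibition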
# Conditions: S. cerevisiae RPL19A-GFP strain, 3 h, at 10 µM, stronger effect = lower value
row,Compound,percent response vs DMSO
1,CCOC(=O)C1Nc2ccc(C(F)(F)F)cc2C2C=CCC12 (stereo unspecified),93.3% (inactive)
2,CN1CCN(C2Cc3ccc(Cl)cc3Sc3ccc(F)cc32)CC1 (stereo unspecified),100% (inactive)
3,Cn1c(=O)oc2cc(S(=O)(=O)NCCC(=O)NCc3ccccc3Cl)ccc21,106% (inactive)
4,O=C(c1cccc(Cl)c1)N1CCN(Cc2ccccc2)CC1,103% (inactive)
5,CCc1ccc(OCC2c3cc(OC)c(OC)cc3CCN2C(C)=O)cc1 (stereo unspecified),42.9% [may fluoresce violet] (active)
6,Cc1cc(=O)oc2c(C)c(OCC(=O)NCCN3CCOCC3)ccc12,97.4% (inactive)
7,COc1ccc(S(=O)(=O)NCCc2cc3ccc(C)c(C)c3[nH]c2=O)cc1,101% (inactive)
8,C=CCNC(=O)C12CC3CC(C1)CC(C(=O)NCC=C)(C3)C2,98.2% (inactive)
9,CCCc1nn2c(=O)cc(CSCC(=O)Nc3cccc(C)c3)nc2s1,98% (inactive)
10,CSc1nc2nc3c(c(=O)n2[nH]1)CCC3,89.8% (inactive)
11,Cc1ccccc1-c1cc(C(=O)NCC2CC2)n(CC2CC(c3cccnc3)=NO2)n1 (stereo unspecified),104% (inactive)
12,CN(NC(=O)C1CC(=O)N(c2ccccc2)C1)C1=NS(=O)(=O)c2ccccc21 (stereo unspecified),102% (inactive)
13,Cc1ccc(SCC2=NNC(=O)C2)cc1,38.4% [may fluoresce violet] (active)
14,Cc1cc(C)cc(N(CC(=O)NC2CCCC2)C(=O)CCC(=O)Nc2cc(C)on2)c1,46.1% [may fluoresce violet] (active)
15,O=C(Nc1ccccc1)c1nnsc1S(=O)(=O)c1ccc(Cl)cc1,46.8% (active)
16,CCOC(=O)C1CCN(C(=O)CN2C(=O)c3cccnc3Oc3ccc(C)cc32)CC1,97.7% (inactive)
17,CCOc1ccc(Br)cc1S(=O)(=O)Nc1ccc(C(=O)OC(C)C(=O)N(C)c2ccccc2)cc1 (stereo unspecified),99.2% (inactive)
18,C=CCc1cccc(/C=N/NC(=O)COc2ccc(-n3cnnn3)cc2)c1O,105% (inactive)
19,COC(=O)C1=C(N)Oc2c(oc(CO)cc2=O)C1c1c(F)cccc1Cl (stereo unspecified),103% (inactive)
20,CCCS(=O)(=O)N1CCCC(C(=O)NCCN2CCCCC2C)C1 (stereo unspecified),104% (inactive)
21,Cc1cccc(OCC(=O)NC2CC(C)(C)NC(C)(C)C2)c1,98.6% (inactive)
22,NC(=O)C1CCN(CC(O)CSc2ccc(F)cc2)CC1 (stereo unspecified),99.8% (inactive)

row,Compound,percent response vs DMSO
1,Cc1cccc(N2CCN(C(=O)CN(C)S(=O)(=O)c3ccc4c(c3)CCC(=O)N4)CC2)c1C,99.3% (inactive)
2,Cc1cc(C)cc(N(CC(=O)NC2CCCC2)C(=O)CCC(=O)Nc2nccs2)c1,103% (inactive)
3,Cc1ccc(Cn2c(C)c3cnn(CC(=O)NCc4ccccn4)c(=O)c3c2C)cc1,99.3% (inactive)
4,CCC(=O)Nc1ccc(C(=O)N2CCN(C(=O)c3ccco3)CC2)cc1,94.2% (inactive)
5,CCCCCC(O)c1cccc(OCc2ccc3ccccc3n2)c1 (stereo unspecified),88.3% (inactive)
6,COc1ccccc1OCCNc1cc(N2CCOCC2)ccc1[N+](=O)[O-],99.1% (inactive)
7,O=C(N/N=C/c1ccc(Cl)c(Cl)c1)c1ccc2nc[nH]c2c1,99.3% (inactive)
8,Cc1ccc(NC(=O)CCOc2ccccc2)cc1S(=O)(=O)Nc1ccccc1Cl,102% (inactive)
9,O=C(CSc1ncccn1)NCCc1ccccc1,99.8% (inactive)
10,COc1cc(CN2CCCC(C(=O)c3ccc(SC)cc3)C2)cc(Cl)c1O (stereo unspecified),40.5% [may fluoresce violet] (active)
11,COc1ccc(C(=O)NC2CC2)cc1OC1CCN(Cc2ccc(SC)cc2)CC1,101% (inactive)
12,COCCN(CCOC)S(=O)(=O)c1ccc(C(=O)Nc2nc3c(s2)CCc2ccccc2-3)cc1,25.1% [may fluoresce violet] (active)
13,CCOc1ncccc1C(=O)OCC(=O)N1c2ccccc2CC1C (stereo unspecified),95.9% (inactive)
14,CCOc1ncccc1C(=O)OCC(=O)NC1CC1,99.9% (inactive)
15,O=C1COc2ccc(S(=O)(=O)NCCc3ccc(Cl)cc3)cc2N1,103% (inactive)
16,COc1ccccc1/C=C/C(=O)OCC(=O)NC1CCCCCC1,96.2% (inactive)
17,O=C(Cn1[nH]c(=O)c2ccccc2c1=O)Nc1cccc(-c2nnc3n2CCCCC3)c1,17.9% [may fluoresce violet] (active)
18,COc1ccc2[nH]c(=O)c(C3c4cc(OC)c(OC)cc4CCN3C(=O)c3ccco3)cc2c1 (stereo unspecified),103% (inactive)
19,O=C(CCS(=O)(=O)c1ccc2c(c1)NC(=O)CS2)NCc1ccccc1Cl,100% (inactive)
20,Oc1ccc2ccc3cccc[n+]3c2c1,100% (inactive)
21,COc1ccc(-c2nnn(Cc3nc(N)nc(N4CCCCC4)n3)n2)cc1,98.7% (inactive)
22,CC(C)(C)NC(=O)C(c1ccc(Cl)cc1)N(CCO)C(=O)c1snc(C(N)=O)c1N (stereo unspecified),99.5% (inactive)

row,Compound,percent response vs DMSO
1,Cc1c(NC(=O)Nc2cccc([N+](=O)[O-])c2)c(=O)n(-c2ccccc2)n1C,102% (inactive)
2,O=C(CNC(=O)c1ccccc1)Oc1ccc([N+](=O)[O-])cc1,103% (inactive)
3,O=C(CCC(=O)N1CCN(S(=O)(=O)c2ccccc2)CC1)NC1CCCc2ccccc21 (stereo unspecified),101% (inactive)
4,O=C(O)c1cc(S(=O)(=O)NC2CCCc3ccccc32)ccc1O (stereo unspecified),34.1% [may fluoresce violet] (active)
5,O=C(CSc1ccccn1)Nc1nc2c(ccc3ccccc32)s1,106% (inactive)
6,CCCCc1c(O)nc2n(c1=O)CCS2,93.4% (inactive)
7,CCn1cc(C(=O)OCC(=O)Nc2cccc(C)c2)c(=O)c2ccc(C)nc21,96.6% (inactive)
8,Cc1ccccc1S(=O)(=O)Cc1ccc(C(=O)NCCN2CCCCC2C)o1 (stereo unspecified),34.3% [may fluoresce violet] (active)
9,O=C(NCc1ccccc1Cl)C1CCN(S(=O)(=O)c2cccc3nonc23)CC1,49% [may fluoresce violet] (active)
10,CCOc1ncccc1C(=O)OCc1cn2cc(Cl)ccc2n1,45.3% [may fluoresce violet] (active)
11,NNC(=O)C1CC(O)CN1S(=O)(=O)c1ccc(Cl)cc1 (stereo unspecified),101% (inactive)
12,O=C(c1ccco1)N(Cc1nc2ccccc2c(=O)[nH]1)C1CCCC1,16.5% [may fluoresce violet] (active)
13,COc1ccc(C(=O)Nc2ncc3c(n2)-c2ccccc2CC3)cc1,97.8% (inactive)
14,Cc1cc2c(cc1C)N(Cc1ccccc1)C1=NCCCN12,101% (inactive)
15,CC(=O)OC(C(=O)NCCc1ccccc1)c1cccnc1 (stereo unspecified),47.6% [may fluoresce violet] (active)
16,CCC(c1nnnn1Cc1ccco1)N(CCc1ccccc1)Cc1cc2cccc(C)c2[nH]c1=O (stereo unspecified),100% (inactive)
17,O=C(CN1C(=O)COc2ccc(Cl)cc21)N1CCOCC1,101% (inactive)
18,COc1ccc(C2=Nn3c(nnc3-c3ccccc3OC)SC2)cc1OC1CCCC1,92.8% (inactive)
19,COc1cc(SC)ccc1C(=O)NNC(=O)C1COc2ccccc2O1 (stereo unspecified),95% (inactive)
20,CC(=O)c1ccc(N2CCN(C(=O)CCNC(=O)Cn3ccc4ccccc4c3=O)CC2)cc1,104% (inactive)
21,O=C1COc2ccc(C(=O)COC(=O)CCOc3ccccc3)cc2N1,97.8% (inactive)
22,O=C(NCc1ccccc1Cl)C1CCN(S(=O)(=O)N2CCOCC2)CC1,91% (inactive)

row,Compound,percent response vs DMSO
1,CC1(C)CC2CC(C)(CN2c2ncnc3ccc(Br)cc23)C1 (stereo unspecified),105% (inactive)
2,NC(=O)c1nsc(C(=O)N(CCCN2CCOCC2)C(C(=O)NC2CCCCC2)c2ccc(Cl)cc2)c1N (stereo unspecified),38% [may fluoresce violet] (active)
3,Cc1ccc(-c2csc(NC(=O)Cn3[nH]c(=O)c4ccccc4c3=O)n2)cc1,103% (inactive)
4,CCOc1cc(N2CCOCC2)c(OCC)cc1NC(=O)c1cc(C)nc2ccccc12,101% (inactive)
5,Cc1ccccc1S(=O)(=O)N1[C@@H](c2cccc(Cl)c2)C(C(=O)O)=CC[C@H]1c1ccc(Cl)cc1,99.8% (inactive)
6,COc1ccc(CC(NC(C)=O)C(=O)NC2CCN(C(=O)c3ccc(OC)c(OC)c3)CC2)cc1OC (stereo unspecified),93.8% (inactive)
7,COc1ccc(C(=O)NC(Cc2ccc(OC(=O)c3ccc(OC)cc3)cc2)C(=O)O)cc1 (stereo unspecified),96.9% (inactive)
8,Cc1nccn1CC(=O)N/N=C/c1ccc(O)c(O)c1,103% (inactive)
9,COc1ccc(CN(Cc2ccco2)S(=O)(=O)c2ccc(S(=O)(=O)N3CCCC3)cc2)cc1,107% (inactive)
10,C/C(=N\NS(=O)(=O)c1ccccc1)c1c(O)cc(C)oc1=O,105% (inactive)
11,C=CC[C@H](CC(=O)N(CCO)Cc1ccccc1)C(=O)N[C@@H](COC(=O)[C@@H](CC=C)Cc1ccc(F)cc1)Cc1ccccc1,96% (inactive)
12,C=CCOC(=O)C1=C(C)OC(N)=C(C#N)C1c1ccc(F)cc1 (stereo unspecified),91.2% (inactive)
13,CC(=O)Nc1ccccc1C(=O)C(=O)Nc1ccc(F)cc1,105% (inactive)
14,O=C(NCc1ccccn1)c1ccc2nc(-c3ccco3)c(-c3ccco3)nc2c1,99.4% (inactive)
15,O=C(C[C@H]1C/C=C\C[C@@H](NC(=O)OCC2c3ccccc3-c3ccccc32)C(=O)O[C@@H](c2ccccc2)CNC1=O)N[C@H](CO)Cc1ccccc1,101% (inactive)
16,CC1(c2ccc3ccccc3c2)NC(=O)NC1=O (stereo unspecified),105% (inactive)
17,COc1ccc(CSc2nnnn2-c2ccc(C(=O)O)cc2)cc1,99.4% (inactive)
18,O=C(c1cc(S(=O)(=O)N2CCOCC2)ccc1Cl)N1CCOCC1,112% (inactive)
19,O=C(COC(=O)CNC(=O)C1CCCCC1)Nc1cccc(F)c1,100% (inactive)
20,CNS(=O)(=O)c1cccc(C(=O)NC2CCCc3ccccc32)c1 (stereo unspecified),101% (inactive)
21,O=C(O)c1ccc(COc2c(F)c(F)cc(F)c2F)o1,97% (inactive)
22,CC(=NNC(=O)c1ccc2nc[nH]c2c1)c1ccc(Br)cc1,103% (inactive)

row,Compound,percent response vs DMSO
1,COc1ccccc1NC(=S)N1CCN(c2ccc(F)cc2)CC1,106% (inactive)
2,NCCCCCC(=O)N/N=C/c1ccc2nccnc2c1,48% [may fluoresce violet] (active)
3,CC(C)c1ccc(C2C(C#N)=C(N)Oc3c2oc(CO)cc3=O)cc1 (stereo unspecified),44% [may fluoresce violet] (active)
4,O=P(c1cccs1)(c1cccs1)c1cccs1,98.8% (inactive)
5,O=C(CC(n1cncn1)C(Cl)(Cl)Cl)c1ccc([N+](=O)[O-])cc1 (stereo unspecified),104% (inactive)
6,O=c1c2c(nc3cc(-c4cccc(Cl)c4)[nH]n13)CCCC2,99.2% (inactive)
7,O=C(CS(=O)(=O)c1cn(Cc2cccc(F)c2)c2ccccc12)N1CCCCC1,43% [may fluoresce violet] (active)
8,Cc1c2cnn(CC(=O)NCc3ccccn3)c(=O)c2c(C)n1Cc1ccc(Cl)cc1,28.5% [may fluoresce violet] (active)
9,Cc1cc(OCC(=O)Nc2c(C)n(C)n(-c3ccccc3)c2=O)ccc1[N+](=O)[O-],97.2% (inactive)
10,CC(C)COP(=O)(c1ccc(N(C)C)cc1)C(Nc1ccccc1)c1cccnc1 (stereo unspecified),100% (inactive)
11,CCCCNC(=O)c1cn(CC)c2cc(N3CCN(C(=O)c4ccco4)CC3)c(F)cc2c1=O,95.5% (inactive)
12,CCN(CC(=O)NC(=O)NCc1ccccc1)Cc1nc2ccccc2c(=O)[nH]1,102% (inactive)
13,Cc1cccc(NC(=O)c2cccc(C(=O)Nc3cccc(C)c3C)n2)c1C,49.4% [may fluoresce violet] (active)
14,COc1ccc([N+](=O)[O-])cc1NCC(=O)c1ccc(C)cc1,104% (inactive)
15,Cc1ccc(NC(=S)N(CCCN2CCCC2)Cc2cccn2Cc2ccc(Cl)cc2)cc1,99.4% (inactive)
16,Cc1nn(Cc2ccccc2)c(C)c1NS(=O)(=O)c1ccccc1,125% (inactive)
17,CC1(C)OC(=O)N2CCc3ccccc3C21C (stereo unspecified),99% (inactive)
18,COc1ccc(CCNc2cc(N3CCN(C(=O)c4ccccc4OC)CC3)ccc2[N+](=O)[O-])cc1OC,19.6% [may fluoresce violet] (active)
